According to PubChem BioAssay AID504339 (National Center for Advancing Translational Sciences (NCATS), 2011):
In all, about 390,000 compounds went through this assay and about 17,000 (4.4%) were called active. Not shown: some 8% with an inconclusive outcome. The entries come from a sample that favours actives as a whole. Unmarked numbers belong to inactive results. Calls come from the whole dose curve; as a rule, active = well fitted inhibition curve with a large enough effect; inconclusive = small, poorly fitted or top-dose-only effect; inactive = no such curve, though single readings can be large or run the other way.
% is set by controls: 0 for no effect and ±100 for the full control effect; potency is the fitted concentration of half-maximal effect.
Note: nearly all actives have a fitted effect of over 50% in size.

Each compound was assayed against Lysine-specific demethylase 4A (Homo sapiens) (UniProt O75164) (assay: qHTS Assay for Inhibitors of JMJD2A-Tudor Domain). Settings: AlphaScreen JMJD2A-Tudor / H3K4me3 peptide binding; series mostly up to 114 µM; activity change, negative = inhibition: at the top concentration.
Lysine-specific demethylase 4A (Homo sapiens), sequence (O75164 whole entry, looked up, the tested form may be a part): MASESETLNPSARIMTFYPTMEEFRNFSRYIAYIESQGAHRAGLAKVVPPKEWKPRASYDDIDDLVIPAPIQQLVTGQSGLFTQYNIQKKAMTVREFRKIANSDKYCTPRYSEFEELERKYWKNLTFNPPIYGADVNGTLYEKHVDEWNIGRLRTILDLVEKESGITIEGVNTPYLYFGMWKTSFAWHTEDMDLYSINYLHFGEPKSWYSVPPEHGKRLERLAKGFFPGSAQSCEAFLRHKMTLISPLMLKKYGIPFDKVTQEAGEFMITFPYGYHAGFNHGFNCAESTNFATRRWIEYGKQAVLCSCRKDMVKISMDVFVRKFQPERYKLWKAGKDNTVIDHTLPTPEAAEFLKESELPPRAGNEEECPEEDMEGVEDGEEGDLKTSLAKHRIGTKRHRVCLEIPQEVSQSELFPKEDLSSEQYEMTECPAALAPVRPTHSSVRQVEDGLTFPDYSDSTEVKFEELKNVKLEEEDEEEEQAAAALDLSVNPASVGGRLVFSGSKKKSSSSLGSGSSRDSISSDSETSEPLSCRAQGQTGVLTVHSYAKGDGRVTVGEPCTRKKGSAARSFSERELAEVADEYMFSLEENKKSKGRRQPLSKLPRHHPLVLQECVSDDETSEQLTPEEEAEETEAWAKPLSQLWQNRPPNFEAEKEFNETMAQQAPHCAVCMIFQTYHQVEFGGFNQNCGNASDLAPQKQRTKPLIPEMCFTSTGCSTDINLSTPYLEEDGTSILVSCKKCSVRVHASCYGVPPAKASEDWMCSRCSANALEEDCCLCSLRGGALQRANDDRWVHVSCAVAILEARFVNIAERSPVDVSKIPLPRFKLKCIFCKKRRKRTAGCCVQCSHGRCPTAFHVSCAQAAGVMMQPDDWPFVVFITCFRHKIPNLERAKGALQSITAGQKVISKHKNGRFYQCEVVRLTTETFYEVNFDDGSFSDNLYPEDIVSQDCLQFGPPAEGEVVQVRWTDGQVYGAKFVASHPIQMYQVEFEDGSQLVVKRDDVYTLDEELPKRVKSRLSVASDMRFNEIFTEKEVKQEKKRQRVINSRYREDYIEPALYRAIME
With `COc1ccc(CNC(=O)c2cc3c(=O)[nH]c4ccccc4c3s2)cc1` the “activity change, negative = inhibition” value was 4.33%. `N#Cc1nc(Nc2cccc(Cl)c2)nc(NC2CCCC2)n1` was tested, and the “activity change, negative = inhibition” value was -11.6%. For `O=S(=O)(c1cccs1)N1CCN(Cc2ccccc2)CC1`, the “activity change, negative = inhibition” value was -5.93%. In the case of `Cc1nnc(SCC(=O)NCc2ccccc2Cl)c2nn(-c3ccccc3)c(C)c12`, the “activity change, negative = inhibition” value is reported as -5.86%. With `COc1ccc(NC(=O)CN(C)C(=O)c2n[nH]c3ccccc23)cc1` the “activity change, negative = inhibition” value was -9.29%. `Cc1nc2ccn(Cc3cccnc3)c(=O)c2cc1C(=O)N1CCN(c2ccccc2F)CC1` was tested, and the “activity change, negative = inhibition” value was -13.7%. In the case of `CSc1ccc(S(=O)(=O)NCc2ccc(Cl)cc2)cc1`, the “activity change, negative = inhibition” value is reported as 14.7%. `Cc1ccccc1NC(=O)CN1C(=O)C(C)(C)c2ccccc21` was tested, and the “activity change, negative = inhibition” value was -7.74%. In the case of `Cc1ccc(C)c2sc(NC(=O)c3ccc(S(=O)(=O)N4CCCC4)cc3)nc12`, the “activity change, negative = inhibition” value is reported as -7.14%. `CCN1CCN(C(c2cccnc2)c2cc(Cl)c3cccnc3c2O)CC1` (centres undefined) was tested, and the Potency was 17.8 µM (active). With `CCOc1c(CNCc2ccc(C(=O)O)cc2)cccc1OC` the “activity change, negative = inhibition” value was 0%. `COc1ccc(C)cc1N(CC(=O)N1CCC(C)CC1)S(=O)(=O)c1ccc(C)cc1` was tested, and the “activity change, negative = inhibition” value was -29.4%. In the case of `CC1=C(c2ccc(Cl)cc2)S(=O)(=O)N=C1N1CCN(c2cc(C)ccc2C)CC1`, the “activity change, negative = inhibition” value is reported as -15.2%. For `CC1C(=O)N(Cc2ccccc2)c2ccccc2N1C(=O)c1ccccc1` (centres undefined), the “activity change, negative = inhibition” value was -14%. `COc1cc(OC)c(NC(=O)c2c3c(nn2C)-c2ccccc2SC3)cc1Cl` was tested, and the “activity change, negative = inhibition” value was -12.3%. For `CC(C)(C)c1ccc(C(=O)N2CCC(c3nc(-c4ccc(S(=O)(=O)N5CCCC5)cc4)no3)CC2)cc1`, the “activity change, negative = inhibition” value was -27.7%. For `C#CCOCCOCCOCCNc1nc(N2CCN(C(=O)CCCCCCCCCCNC(=O)[C@H]([C@@H](C)CC)n3cc(CCCCN=C(N)N)nn3)CC2)nc(N2CCN(C(=O)CCCCCCCCCCNC(=O)[C@H](CO)n3cc(CCCSC)nn3)CC2)n1`, the Potency was 20 µM (active). `Cc1ccc(NC(=S)N(CCCN2CCCC2)Cc2cccn2Cc2ccc(Cl)cc2)cc1` was tested, and the Potency was 50.1 µM (active). With `Cc1ccc2cccc(NC(=O)c3cccc4ccccc34)c2n1` the “activity change, negative = inhibition” value was 29.1%. In the case of `CCN(CC)CCNc1ncnc2c1cnn2-c1cc(Cl)ccc1C`, the “activity change, negative = inhibition” value is reported as -26.6%. With `CCN1CCC(N(Cc2ccc(F)cc2)C(=O)Nc2cc(C)ccc2C)CC1` the “activity change, negative = inhibition” value was -10.6%. For `CCOc1cc(-c2nnc(SCC(=O)NC3CCCC3)nc2-c2ccc(OC)c(OCC)c2)ccc1OC`, the “activity change, negative = inhibition” value was -17.3%. In the case of `CCOC(=O)c1ccc(NC(=O)CCS(=O)(=O)c2ccc3c(c2)oc(=O)n3C)cc1`, the “activity change, negative = inhibition” value is reported as -10%. With `COc1ccccc1NC(=O)C(=O)c1cc(C)n(-c2ccccc2F)c1C` the “activity change, negative = inhibition” value was -23.5%. With `O=C(Nc1ccccc1Cl)N1CCC(CN2CCCCC2)CC1` the “activity change, negative = inhibition” value was 3.85%. In the case of `COc1cc(C(=O)NCCS(=O)(=O)N2CCN(c3ccccc3)CC2)cc(OC)c1OC`, the “activity change, negative = inhibition” value is reported as -0.639%. `CCn1c(SCC(=O)NNC(=O)c2ccc(OC)cc2)nnc1C(C)C` was tested, and the “activity change, negative = inhibition” value was -10.6%. For `COc1ccc(-c2nc(SCC(=O)N3CCCC3)n[nH]2)cc1`, the “activity change, negative = inhibition” value was -4.14%. For `CCCCc1nn2c(=O)cc(COC(=O)c3ccccc3NC(=O)C(C)(C)C)nc2s1`, the “activity change, negative = inhibition” value was -11.6%. For `O=C(NC1CCN(C(=S)Nc2ccc(Cl)cc2)CC1)C1CCCCC1`, the “activity change, negative = inhibition” value was -8.8%. With `Cc1cc(OCC(=O)NC2CCN(C)CC2)ccc1[N+](=O)[O-]` the “activity change, negative = inhibition” value was -9.59%. For `O=S(=O)(c1ccc2nc(N3CCN(c4cccc(Cl)c4)CC3)ccc2c1)N1CCCCC1`, the “activity change, negative = inhibition” value was 9.42%. In the case of `COc1ccc(C2/C(=C(/O)c3ccccc3)C(=O)C(=O)N2C)c(OC)c1` (centres undefined), the “activity change, negative = inhibition” value is reported as -13%. In the case of `CCOC(=O)c1[nH]c(C)c(CCC(=O)N2CCN(c3ccccc3)CC2)c1C`, the “activity change, negative = inhibition” value is reported as -26.9%. For `CC1=C(C(=O)Nc2ccccc2Cl)C(c2cccs2)n2ncnc2N1` (centres undefined), the “activity change, negative = inhibition” value was -9.58%. In the case of `COc1ccccc1N1CCN(c2nc(C)cc(=O)[nH]2)CC1`, the “activity change, negative = inhibition” value is reported as -3.79%. `COc1cccc(NC(=O)N2CCN(C(=O)c3nsc4ccccc34)CC2)c1` was tested, and the “activity change, negative = inhibition” value was 0%. In the case of `CCCSc1ncc(Cl)c(C(=O)Nc2sc3c(c2C(=O)NCCOC)CCCC3)n1`, the “activity change, negative = inhibition” value is reported as -20.1%. For `CCCCc1nn2c(=O)cc(COC(=O)c3cccc(NC(=O)COc4ccccc4)c3)nc2s1`, the “activity change, negative = inhibition” value was -5.96%. In the case of `COc1cc(NC(=O)c2noc3c2CSc2ccccc2-3)cc(OC)c1OC`, the “activity change, negative = inhibition” value is reported as -1.66%. In the case of `CCOc1ccc(OCC)c(NS(=O)(=O)c2ccc3[nH]c(=O)ccc3c2)c1`, the “activity change, negative = inhibition” value is reported as -14.2%. With `Cc1ccc(NC(=O)CSc2nc3c(c(=O)[nH]2)CN(Cc2ccc4c(c2)OCO4)CC3)cc1C` the “activity change, negative = inhibition” value was -2.32%. In the case of `O=c1cc(COc2cccc(C(F)(F)F)c2)nc2sc3c(n12)CCCC3`, the “activity change, negative = inhibition” value is reported as -17.9%. With `Fc1ccc(-c2nn(-c3ccccc3Cl)c3c2cnc2ccccc23)cc1` the “activity change, negative = inhibition” value was -10.6%. For `COc1ccc(OCCn2cc(C(=O)C3CCCCC3)c3ccccc32)cc1`, the “activity change, negative = inhibition” value was 4.12%. In the case of `O=S(=O)(NC1CCCCC1)c1ccc(F)c2ccccc12`, the “activity change, negative = inhibition” value is reported as 3.31%. In the case of `COc1ccc(Nc2ccc3ccccc3c2)cc1`, the Potency is reported as 56.2 µM (active). With `CCOc1ccc(C(=O)CCN2CCOCC2)cc1` the “activity change, negative = inhibition” value was -11.5%. For `O=S(=O)(Nc1cc(Cl)ccc1N1CCOCC1)c1ccccc1Cl`, the “activity change, negative = inhibition” value was -6.21%. For `CC(C)Oc1ccc(NC(=O)c2cc3ccccc3o2)cc1`, the “activity change, negative = inhibition” value was -15.9%. In the case of `COc1c(O)cc2oc(-c3ccc(O)c(O)c3)cc(=O)c2c1O`, the Potency is reported as 31.6 µM (active). For `COc1cccc(Cn2c(SCc3ccc(C(=O)N4CCC(C)CC4)cc3)nc3ccncc32)c1`, the Potency was 5.62 µM (active). `Cc1ccc(-n2c(=O)c3cccnc3n2CC(=O)NCc2ccc(F)cc2)cc1C` was tested, and the “activity change, negative = inhibition” value was 3.75%. `O=C(O)c1cccnc1Sc1ncnc2sc3c(c12)CCC3` was tested, and the Potency was 31.6 µM (active). In the case of `Cc1cccc(NS(=O)(=O)c2ccc(C)c(C(=O)NCC(c3ccccc3)N(C)C)c2)c1` (centres undefined), the “activity change, negative = inhibition” value is reported as -21.5%. With `Cc1ccc2c(=O)c(C(=O)c3ccc(Cl)cc3)cn(CC(=O)NC3CCCCC3)c2n1` the “activity change, negative = inhibition” value was -14.6%. For `CCc1nnc(NC(=O)c2nc3nccc(C)n3n2)s1`, the Potency was 35.5 µM (active). `CCC(=O)N1CCc2cc(S(=O)(=O)NC(CC(C)C)C(=O)NCCc3cccc(C)c3)ccc21` (centres undefined) was tested, and the “activity change, negative = inhibition” value was -1.67%. For `O=C(CCc1nc(CN2CCN(S(=O)(=O)c3ccc(Cl)cc3)CC2)no1)N1CCCCC1`, the “activity change, negative = inhibition” value was -17.9%. `CCS(=O)(=O)c1cc([N+](=O)[O-])c(Sc2ccccc2N)s1` was tested, and the Potency was 44.7 µM (active). With `CCCCCC(=O)NC(=S)NNC(=O)c1ccc([N+](=O)[O-])cc1` the Potency was 28.2 µM (active). With `COc1ccc(/C=C/C(=O)c2cc(Br)ccc(=O)c2O)cc1` the Potency was 31.6 µM (active). `CCc1ccc(NC(=O)CN2C(=O)C(c3ccccc3)=NC23CCCCCC3)cc1` was tested, and the “activity change, negative = inhibition” value was -9.73%. In the case of `CC(CN1CCCCC1)OC(=O)c1ccccc1Cl` (centres undefined), the “activity change, negative = inhibition” value is reported as -24.7%.
